This is a sample that favours compounds with a hit; in the whole collection about 11% have one here.
BAZ2B block = BAZ2B (human) inhibition | Q9UIF8 | AlphaScreen BAZ2B-H3K14Ac peptide displacement | Potency, µM (doses to about 114 µM), without a hit: at the highest dose activity change, negative = inhibition, usual class: inhibitors | 4.4% of 360,000 active | AID 504333; further: on the % scale 0 is the no-effect control and ±100 the full control effect; nearly all actives have a fitted effect of over 60% in size
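BAZ2B 50 nM plus b-H3(5-23)K14Ac 50 nM, PBS pH 7.4/0.01% Tween-20, 30 min RT; compound added (max 110 uM), 30 min RT; streptavidin donor/Ni-chelate acceptor beads 10 ug/mL final, 20 min dark; AlphaScreen read.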
G9a block = blocks human histone lysine methyltransferase G9a | Potency, µM (highest dose often 102 µM), without a hit: top-dose activity, negative = inhibition, actives largely listed as inhibitors | AID 504332 | 8.8% of 350,000 active | G9a H3K9 monomethylation, AlphaScreen, 2 h; further: on the % scale 0 is the no-effect control and ±100 the full control effect; nearly all actives have a fitted effect of over 75% in size
Target sequence (Q96KQ7 913-1193 limits assumed): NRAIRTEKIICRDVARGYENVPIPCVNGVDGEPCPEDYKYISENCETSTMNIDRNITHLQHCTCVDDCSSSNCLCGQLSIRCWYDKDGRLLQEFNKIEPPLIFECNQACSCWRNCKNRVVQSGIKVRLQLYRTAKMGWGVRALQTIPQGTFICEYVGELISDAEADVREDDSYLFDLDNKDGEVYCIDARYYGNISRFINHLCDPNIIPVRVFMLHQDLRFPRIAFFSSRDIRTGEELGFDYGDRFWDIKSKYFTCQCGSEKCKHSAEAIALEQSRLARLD
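Methyltransferase reactions run at room temperature for 2 h (20 nM enzyme, 500 nM biotin-H3K9 peptide, 20 uM SAM) after a 15 min compound preincubation; product detected by AlphaScreen beads and anti-H3K9me1 antibody.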
HP1b chromo inh = inhibitors of HP1-beta chromodomain binding to methylated histone tails; P83916; AlphaScreen HP1-beta / biotin-H3K9me3 peptide binding; Potency, µM (top dose mostly 114 µM), without a hit: top-dose activity change, negative = inhibition, hits mostly inhibitors; 0.56% of 390,000 active; AID 540317; further: nearly all actives have a fitted effect of over 70% in size
Target sequence (P83916 whole entry, looked up): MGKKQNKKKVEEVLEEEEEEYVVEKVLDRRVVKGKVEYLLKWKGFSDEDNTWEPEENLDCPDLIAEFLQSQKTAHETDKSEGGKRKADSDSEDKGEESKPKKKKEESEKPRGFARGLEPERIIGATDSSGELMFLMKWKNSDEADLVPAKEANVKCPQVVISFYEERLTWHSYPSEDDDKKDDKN
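AlphaScreen: HP1-beta (50 nM) preformed 30 min with biotin-H3(1-18)K9me3 peptide (50 nM) in PBS pH 7.4, 0.01% Tween-20. Compound added for 30 min at RT, then streptavidin donor/nickel chelate acceptor beads (10 ug/mL) for 30 min.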
JMJD2A Tudor inh = JMJD2A Tudor domain (human) inhibition | Potency, µM (doses to about 114 µM), without a hit: at the top dose activity change, negative = inhibition, hits mostly inhibitors | AID 504339 | AlphaScreen JMJD2A-Tudor / H3K4me3 peptide binding | 4.4% of 390,000 active | O75164; further: on the % scale 0 is the no-effect control and ±100 the full control effect; nearly all actives have a fitted effect of over 50% in size
L3MBTL1 inh = inhibitors of human L3MBTL1; AlphaScreen L3MBTL1–H3K9me1 peptide binding; Potency, µM (highest dose often 57.1 µM), for the others: at the top dose activity, negative = inhibition, hits mostly inhibitors; 0.66% of 230,000 active; further: on the % scale 0 is the no-effect control and ±100 the full control effect; nearly all actives have a fitted effect of over 60% in size
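Read-out is AlphaScreen signal from streptavidin donor and nickel chelate acceptor beads (10 ug/mL final each) bridging L3MBTL1 (50 nM) and biotinylated K9-monomethylated H3(1-15) peptide (75 nM), after 30 min compound exposure at room temperature.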
Active calls of the source: *; ? = inconclusive; . = no result shown; [ ] = another dose, or the depositor's remark. The call rests on the fitted dose curve; in most records, active means well fitted inhibition curve with a large enough effect; inconclusive means small, poorly fitted or top-dose-only effect; inactive means no such curve, though single readings can be large or run the other way. Potency means the concentration at half of the fitted maximal effect.

SMILES	BAZ2B block	G9a block	HP1b chromo inh	JMJD2A Tudor inh	L3MBTL1 inh
CCc1ccc(NC(=O)CSc2nc(-c3ccccc3Cl)nc3c2Cc2c(CO)cnc(C)c2O3)cc1	-1%	10%[59 µM]	24%	13%	.
CCN(CC)c1ccc(S(=O)(=O)N2CCOCC2)cc1NC(=O)CSc1nncs1	11%	35µM*	5%	-3%	-18%
CC(=O)c1ccc(NC(=O)C2CCN(S(=O)(=O)c3cccc4cccnc34)CC2)cc1	-4%	50µM*	31%	-23%	-16%
CCn1c2ccc(C)cc2c2nnc(SCCN3CCCCC3)nc21	2%	7%	-1%	-21%	.
C/C(=N/Nc1cc(-c2ccccc2)nc(-c2ccccc2)n1)c1ccc(O)cc1	-36%	-17%[59 µM]	6%	-33%	-15%
O=C(CSc1nnc(-c2ccncc2)n1Cc1ccccc1)Nc1nccs1	15%[57.1 µM]	-17%[12.7 µM]	1%	89µM*	3%
Fc1cccc(Cl)c1Cn1c(-c2cccs2)nc2ccccc21	6%	5%[59 µM]	47%	-4%	.
COc1cc(C2/C(=C(\O)c3ccc4c(c3)OCCO4)C(=O)C(=O)N2Cc2ccccc2)ccc1O (configuration not stated)	50µM*	.	3%	-32%	.
COc1cc2cc(NC(C)=O)cc(NCc3ccccc3)c2cc1OC	45µM*	?	-2%	?	-16%
COC1(OC)C(=N/O)/C(=N\O)CCC1O (configuration not stated)	?	11µM*	6%	-31%	.
COc1ccc(N2CCN(C3CCCN(S(=O)(=O)c4ccccc4)C3)CC2)cc1 (configuration not stated)	71µM*	.	?	?	.
COc1ccc(N2CCn3c2nc2c3c(=O)n(CCCc3ccccc3)c(=O)n2C)cc1	8%	-34%	.	.	-5%
CN(C)c1ccc(P(=O)(OCc2ccccc2)C(O)c2ccccc2)cc1 (configuration not stated)	-19%	-3%	2%	-22%	1%
O=C(Cc1ccc(Br)cc1)OCC(=O)N1CCOCC1	.	.	24%	-12%	37%
O=C1Cc2cc(S(=O)(=O)N3CCN(c4ccc([N+](=O)[O-])cc4)CC3)ccc2N1	.	.	.	-31%	.
Cc1ccc(/C=C2\C(=N)N3N=C(CC(=O)N4CCOCC4)SC3=NC2=O)o1	-27%	56µM*	-16%	56µM*	.
Cc1cc(C)c(OCCNCc2ccccc2)c(C)c1	50µM*	7.1µM*	-24%	1.1µM*	-4%
CCOc1ccc(C=NN2CCCCCC2)cc1OCC	.	.	?	40µM*	.
CCCc1c(C)c2ccc(O)c(CN3CCN(c4ccc(F)cc4)CC3)c2oc1=O	4%	?	40%	5%	.
COc1ccc(CCN2C(=O)N[C@@H](C(C)C)C2=O)cc1	0%	2%	25%	-11%	.
COc1ccc(N2CCN(c3oc(Cc4cccc5ccccc45)nc3C#N)CC2)cc1	4µM*	7%[0.0925 µM]	?	?	?
COc1cccc(NC(=O)COC(=O)COc2ccccc2[N+](=O)[O-])c1	-33%	-12%[59 µM]	5%	-28%	-11%
Cc1cc(NC(=O)CSc2cn(CCNC(=O)c3ccccc3)c3ccccc23)no1	7%	?	8.9µM*	22µM*	.
CSc1ccc(S(=O)(=O)N2CCC(C(=O)NC3CC3)CC2)cc1	6%	35µM*	-2%	-14%	.
CC(=O)c1cc(-c2ccccc2)n(CC(=O)N2CCC(C)CC2)c1C	50µM*	21%[59 µM]	0%	-11%	20%[11.4 µM]
SMILES	BAZ2B block	G9a block	HP1b chromo inh	JMJD2A Tudor inh	L3MBTL1 inh
Cc1ccc(C(=O)CSc2nnc(-c3ccco3)n2CC2CCCO2)cc1 (configuration not stated)	2%	11µM*	9%	-31%	4%
Cc1cc(NC(=O)CSc2cn(C)c3ccccc23)no1	3%	25µM*	30%	-18%	.
COc1cccc(CNc2ccc(S(N)(=O)=O)cc2)c1OCc1ccccc1F	-36%	19%[59 µM]	-2%	-28%	-6%
CCc1c(C)c(C#N)c2[nH]c3ccccc3n2c1=S	35µM*	.	20µM*	5.6µM*	-19%
Cc1ccc(C)c(C(C)NC(=O)CC#N)c1 (configuration not stated)	-4%	.	39%	-1%	10%
COc1cc2nc(NCCc3cccc(C)c3)n3nc(-c4ccccc4)nc3c2cc1OC	-31%	-12%[59 µM]	28%	-5%	.
COC(=O)/C(N=Nc1cccc(C(F)(F)F)c1)=C(\C)O	-7%	3%[59 µM]	14%	-21%	-8%
COc1ccccc1NC(=O)CSc1ncc2c(n1)-c1cc(Cl)ccc1N(Cc1ccccc1)S2(=O)=O	-13%	?	19%	-21%	.
Cc1ccc(N(Cc2cc(=O)[nH]c3ccccc23)C(=O)C(C)C)cc1	-5%	50µM*	34%	-9%[11.4 µM]	0%
CCOC(=O)c1csc(N)c1-c1ccc([N+](=O)[O-])cc1	?	11µM*	-28%	?	.
COc1ccccc1OCCNC1CCCC1	?	40µM*	-17%	3.5µM*	.
COC(=O)c1ccc2c(=O)n(CCN3CCOCC3)c(=S)[nH]c2c1	-1%	-47%[12.7 µM]	18%	56µM*	6%[11.4 µM]
CC(C)(C)C(=O)Nc1ccccc1C(=O)NCCCn1ccnc1	18µM*	-3%	24%	50µM*	-26%
CCCC(=O)NC(c1cccs1)c1cc(Cl)c2cccnc2c1O (configuration not stated)	-4%	1%	45%	-17%	-6%
Cc1ccc(NC2c3ncccc3C(=O)N2Cc2ccco2)c(C)c1 (configuration not stated)	-33%	45µM*	16%	?	-7%
O=C(COC(=O)CNC(=O)c1ccccc1F)Nc1nnc(-c2ccccc2)o1	-38%	56µM*	48%	-28%	-2%
CCC(C)NC(=O)C(=O)Nc1c2c(nn1-c1ccccc1)CS(=O)(=O)C2 (configuration not stated)	?	?	-14%	45µM*	.
COc1cc(OC)c2c(c1C(CCN1CCOCC1)c1ccc(N(C)C)cc1)OC(=O)CC2c1ccc(N(C)C)cc1 (configuration not stated)	10µM*	-168%[59 µM]	14µM*	6.3µM*	.
O=C(Cn1c(-c2cccs2)cc2cc(F)ccc21)NCCCN1CCN(c2ccccc2F)CC1	-13%	?	42%	-27%	.
Cc1ccc(S(=O)(=O)Nc2cc3c(cc2N2CCOCC2)n(C)c(=O)c(=O)n3C)cc1	-22%	?	52%	-2%	.

Screening data deposited in PubChem BioAssay by National Center for Advancing Translational Sciences (NCATS).
